Laboratory results from PubChem BioAssay (NCI).
The panel holds about 83,000 compounds, 20% with a hit somewhere; the sample as a whole holds those more often.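 Negative percent growth values reflect cell death: -40 means 40% of the cells present at the start died, and -100 means all died.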 A number with no mark means an inactive call. Calls of active or inactive are those of the source. Rule for the calls: active = growth percent below 10; inactive = the rest.

Legend:
Test in all cases: NCI-60 one-dose screen, 48 h (100 = growth as untreated, 0 = no growth, -100 = all killed)
Conditions in all cases: 10 µM unless noted
NCI-H23 lung = test system: NCI-H23 lung
NCI-H226 lung = test system: NCI-H226 lung
NCI-H322M lung = test system: NCI-H322M lung
HOP-62 NSCLC = test system: HOP-62 NSCLC
NCI-H460 lung = test system: NCI-H460 lung
NCI-H522 lung = test system: NCI-H522 lung
A549/ATCC NSCLC = test system: A549/ATCC NSCLC
786-0 renal = test system: 786-0 renal
COLO 205 colon = test system: COLO 205 colon
DU-145 prostate = test system: DU-145 prostate
K-562 leukemia = test system: K-562 leukemia
MALME-3M melanoma = test system: MALME-3M melanoma
MDA-MB-231 breast = test system: MDA-MB-231 breast
RXF 393 renal = test system: RXF 393 renal
SF-268 CNS = test system: SF-268 CNS
SF-295 CNS = test system: SF-295 CNS
SF-539 CNS = test system: SF-539 CNS
UACC-257 melanoma = test system: UACC-257 melanoma
M14 melanoma = test system: M14 melanoma
HCT-15 colon = test system: HCT-15 colon

Row | Compound | growth (NCI-H23 lung) | growth (NCI-H226 lung) | growth (NCI-H322M lung) | growth (HOP-62 NSCLC) | growth (NCI-H460 lung) | growth (NCI-H522 lung) | growth (A549/ATCC NSCLC) | growth (786-0 renal) | growth (COLO 205 colon) | growth (DU-145 prostate) | growth (K-562 leukemia) | growth (MALME-3M melanoma) | growth (MDA-MB-231 breast) | growth (RXF 393 renal) | growth (SF-268 CNS) | growth (SF-295 CNS) | growth (SF-539 CNS) | growth (UACC-257 melanoma) | growth (M14 melanoma) | growth (HCT-15 colon)
1 | Cc1ccc2c(c1)C(=O)/C(=C/c1ncc([N+](=O)[O-])n1C)O2 | -2.65% (active) | 65.7% | 75.6% | 61.2% | -38% (active) | -64.1% (active) | 6.86% (active) | 2.46% (active) | -74.8% (active) | -25.9% (active) | 0.705% (active) | -46.7% (active) | -40.1% (active) | -57.7% (active) | -31.9% (active) | 18% | 39.1% | -34.6% (active) | -55.8% (active) | –
2 | Cc1c(NCc2nnc3n(Cc4ccccc4)c(=O)c4c5c(sc4n23)CCCC5)c(=O)n(-c2ccccc2)n1C | 92.4% | 94.8% | 92.2% | 105% | 98.9% | 71.3% | 66.7% | 72.3% | 101% | 75.6% | 53.5% | 113% | 96.5% | 84.5% | 74.1% | 67.2% | 103% | 80.9% | 83.2% | 94.6%
3 | O=C1N(C2CCCCC2)C(=O)N1C1CCCCC1 | 45.1% | 46% | 35.2% | 57.5% | 39% | 17.3% | 34.5% | 53.5% | 62% | 38.7% | 55.3% | -16.9% (active) | 64.3% | 43.2% | 65.3% | -27.9% (active) | 26.5% | 22.8% | 30.4% | 52.7%
4 | C[n+]1c2ccccc2c(Nc2ccc(N3CCCCC3)cc2)c2[nH]c3ccccc3c21 | -76.3% (active) | -56.5% (active) | -95.2% (active) | -93.8% (active) | -84.1% (active) | -96.5% (active) | -88% (active) | -98.5% (active) | -87% (active) | -95.7% (active) | -74% (active) | -77.8% (active) | -91.1% (active) | -96.5% (active) | -93.4% (active) | -85.7% (active) | -99.1% (active) | -98.7% (active) | -97.3% (active) | -78.8% (active)
5 | O=C1Nc2ccccc2C12Nc1cc(Cl)ccc1S2 (configuration not stated) | 78.4% | 90.8% | 87.1% | 98.4% | 87.5% | 82.6% | 98.7% | 98.4% | 98.3% | 85.9% | 39.7% | 81.8% | 85.4% | 121% | 87.8% | 78.8% | 86.5% | 138% | 91.6% | –
6 | CCOC(=O)c1c(NC(=O)C2CCCCC2C(=O)O)sc2c1CCCC2 (configuration not stated) | 99.4% | 95.5% | 86.4% | 104% | 109% | 94% | 97.6% | 106% | 114% | 108% | 102% | 109% | 105% | 114% | 105% | 96.3% | 102% | 92.1% | 106% | 106%
7 | Cc1cc(Cl)ccc1Nc1nc(C(F)(F)F)ccc1C(=O)NCC(=O)N/N=C/c1c(Cl)cccc1Cl | 74.6% | 89.5% | 80.9% | 102% | 80.7% | 75.8% | 44.9% | 94.9% | 87.3% | 49.9% | 50.2% | 92.2% | 61.6% | 107% | 31% | 54.2% | 79.4% | 149% | 75.8% | 60.8%
8 | Clc1ccc([C@@H]2C[C@@H]3Cc4cc(Br)c5ccccc5c4N2O3)c(Cl)c1 | 78.6% | 95.7% | 90.7% | 87.2% | 93.3% | 43.8% | 70.8% | 95% | 98.4% | 93.3% | 23.8% | 61.7% | 89.1% | 88.9% | 85.8% | 65.5% | 91.4% | 66.1% | 75.6% | –
